Results reported in the supplement of paper PMC10720658.
± gives the standard deviation of the averaged measurements.

Each compound was assayed on AEK1 (Tb927.3.2440) (assay: percent reduction in TR-FRET probe signal relative to DMSO control; higher = stronger displacement of ATP-site probe (binding)). Conditions: 1 µM; incubation time 1 h.
For `C[C@@H]1COCCN1c1cc(C2(S(C)(=O)=O)CC2)nc(-c2cccc3[nH]ccc23)n1`, the “percent reduction in TR-FRET probe signal” value (from here on “percent reduction”) was 0.253 ± 7.1%. `CCN(CC)CCCC(C)Nc1nc(C)cc(Nc2ccc3nc(C)cc(N)c3c2)n1.Cl.Cl.Cl` (configuration not stated) was tested, and the “percent reduction” value was -2.65 ± 9%. In the case of `CCc1ccc(/C=C2/SC(=S)NC2=O)cc1`, the “percent reduction” value is reported as -1.24 ± 9.7%. With `Cc1[nH]c(/C=C2\C(=O)Nc3ccc(S(=O)(=O)Cc4c(Cl)cccc4Cl)cc32)c(C)c1C(=O)N1CCC[C@@H]1CN1CCCC1` the “percent reduction” value was -5.64 ± 15%. With `CCn1c(=O)c(-c2ccc(-c3cncs3)cc2Cl)cc2cnc(Nc3ccc(N4CCN(C)CC4)cc3)nc21` the “percent reduction” value was 43.6 ± 6.3%. `O=C(O)CCC(=O)Nc1ccc(Br)cn1` [Bikinin] was tested, and the “percent reduction” value was -3.76 ± 0.8%. `CC(=O)Nc1nc(C)c(-c2ccc(Cl)c(S(=O)(=O)NCCO)c2)s1` was tested, and the “percent reduction” value was -6.5 ± 15%. With `O=C(Nc1nc2cccc(-c3ccc(CN4CCS(=O)(=O)CC4)cc3)n2n1)C1CC1` [Filgotinib (GLPG0634)] the “percent reduction” value was 9.11 ± 14%. `CCNC(=O)Nc1ccc(-c2nc3c(c(N4CCOC[C@@H]4C)n2)CCN(C2COC2)C3)cc1` was tested, and the “percent reduction” value was 13.6 ± 12%. For `COc1cc2nccc(Oc3ccc(NC(=O)NC4CC4)c(Cl)c3)c2cc1C(N)=O` [Lenvatinib (E7080)], the “percent reduction” value was 1.41 ± 13%. With `COc1ccccc1-c1cc(Nc2cccc(CS(N)(=O)=O)c2)ncn1` the “percent reduction” value was -8.94 ± 6.4%. In the case of `CCCCOc1c(C(=O)c2c(F)cc(C)cc2F)cnc2[nH]ncc12`, the “percent reduction” value is reported as 0.53 ± 8%. For `CC(C)c1cnn2c(NCc3ccccc3)cc(NCCCCCCN)nc12.Cl`, the “percent reduction” value was -3.89 ± 4.8%. For `OCCn1cc(-c2cnc3nnn(Cc4ccc5ncccc5c4)c3n2)cn1`, the “percent reduction” value was -2.19 ± 3.1%. In the case of `Cc1ccc(C(=O)Nc2cccc(C(F)(F)F)c2)cc1Nc1nc(-c2cccnc2)nc2c1cnn2C`, the “percent reduction” value is reported as 1 ± 8.4%. In the case of `COc1cc2ncnc(Nc3ccc(O)c(Br)c3)c2cc1OC`, the “percent reduction” value is reported as -7.2 ± 7.7%. For `COc1cc2ncnc(Oc3cccc(NC(=O)Nc4cc(C(C)(C)C(F)(F)F)on4)c3)c2cc1OC`, the “percent reduction” value was 1.1 ± 13%. With `O=C(/C=C/c1ccc(O)c(O)c1)c1ccc(O)cc1O` [Butein] the “percent reduction” value was 4.05 ± 5.4%. With `CN1CCC(Nc2nc(Nc3ccc(Oc4ccccc4)cc3)c3c(=O)[nH]cc(Br)c3n2)CC1` the “percent reduction” value was 35.3 ± 9.5%. With `Cl.Cl.O=S(=O)(NCCNC/C=C/c1ccc(Br)cc1)c1cccc2cnccc12` the “percent reduction” value was 9.74 ± 13%. For `Cc1[nH]c2ccccc2c1C1=C(NCCc2ccc(F)cc2)C(=O)N(C)C1=O`, the “percent reduction” value was 8.32 ± 10%. In the case of `CC(C)NC[C@@H](C(=O)N1CCN(c2ncnc3c2[C@H](C)C[C@H]3O)CC1)c1ccc(Cl)cc1`, the “percent reduction” value is reported as 11.4 ± 8.1%. With `C[C@@H]1CN(CC(=O)Nc2ccc3c(c2)Cc2cccc(-c4cc(=O)cc(N5CCOCC5)o4)c2S3)C[C@H](C)O1` the “percent reduction” value was -2.9 ± 6.6%. With `Cc1cc(Nc2ncc3c(n2)N(C)C(=O)N(c2cc(NC(=O)c4cccc(C(F)(F)F)c4)ccc2C)C3)n(C)n1` the “percent reduction” value was 5.55 ± 14%. In the case of `CCN1/C(=C/C(C)=O)Sc2ccc(OC)cc21`, the “percent reduction” value is reported as 2.44 ± 5.9%. With `COC(=O)c1ccc2c(c1)NC(=O)/C2=C(\Nc1ccc(N(C)C(=O)CN2CCN(C)CC2)cc1)c1ccccc1` [Nintedanib (BIBF 1120)] the “percent reduction” value was 9.58 ± 14%. With `CC(C)Nc1cc(-c2c[nH]c(C(=O)N[C@H](CO)c3cccc(Cl)c3)c2)c(Cl)cn1` the “percent reduction” value was 0.153 ± 2.1%. `CN(c1ccccc1CNc1nc(Nc2ccc3c(c2)CC(=O)N3)ncc1C(F)(F)F)S(C)(=O)=O` was tested, and the “percent reduction” value was 55.1 ± 4.3%. `O=c1ncn2nc(Sc3ccc(F)cc3F)ccc2c1-c1c(Cl)cccc1Cl` was tested, and the “percent reduction” value was 9.39 ± 14%. `Cc1cc(C(=O)NOCCO)c(Nc2ccc(I)cc2F)n(C)c1=O` was tested, and the “percent reduction” value was 4.03 ± 2.7%. For `CN1CCCN(C(=O)c2cccc(-c3ccc(/C=C4/C(=O)Nc5ccc(Cl)cc54)o3)c2)CC1.Cl`, the “percent reduction” value was -0.203 ± 9.8%. With `Nc1nc(N)c(N=O)c(OCC2CCCCC2)n1` the “percent reduction” value was -2.92 ± 9%. For `Cc1c(CN2CCN(C(=O)[C@H](C)O)CC2)sc2c(N3CCOCC3)nc(-c3cnc(N)nc3)nc12`, the “percent reduction” value was 0.467 ± 7.8%. With `CCCCCCCCCCCCc1ccc(S(=O)(=O)Nc2nncs2)cc1` the “percent reduction” value was 11.2 ± 4.2%. For `O=C1Nc2ccc(I)cc2/C1=C/c1cc(Br)c(O)c(Br)c1`, the “percent reduction” value was 8.22 ± 8.7%. In the case of `Cc1nc2c(-c3cnc(N)nc3)nc(N3CCOCC3)nc2n1C(C)C`, the “percent reduction” value is reported as -5.76 ± 8.3%. `NC1(C(=O)N[C@@H](CCO)c2ccc(Cl)cc2)CCN(c2ncnc3[nH]ccc23)CC1` was tested, and the “percent reduction” value was 3.79 ± 1.4%.
